Measured values: PubChem BioAssay AID652128 (Broad Institute, 2013)
The other results are listed elsewhere or left out. Results filed as inconclusive are left out. Activity calls are given as the source filed them.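 How the source made its calls: active means fitted half-maximal concentration for signal loss at or below twice the highest dose tested, in every separate run (actives reach about 64 µM in these data); inconclusive means runs disagree, or flat partial signal loss, or poor fit; inactive means the rest.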

Experiment: DNA binders displacing acridine orange – biochemical, fluorescence polarization, cherry-pick, artefact control for RAD52 inhibitor project, dose response (AID 652128)
Conditions: Salmon sperm DNA/acridine orange FP displacement, DNA binding
With `CCOCCCNC(=S)Nc1ccc2nc(N3CCN(CC)CC3)cc(C)c2c1` the outcome was “inactive”.
In the case of `COc1cccc2sc(N(CCCN(C)C)C(=O)C(c3ccccc3)c3ccccc3)nc12`, the outcome is reported as “inactive”.
In the case of `CC(=O)Nc1cc(-c2ccc(N3CCN(C)CC3)cc2)cn2c(-c3cccc(C(=O)N(C)C)c3)cnc12`, the outcome is reported as “inactive”.
For `COC1=C(N2CCOCC2)C(=O)c2ccccc2C1=O`, the outcome was “inactive”.
For `Nc1ccc(OCC(O)C[n+]2ccc(CCS(=O)(=O)[O-])cc2)cc1` (stereo unspecified), the outcome was “inactive”.
In the case of `CCN(CC)CCN(C(=O)c1ccc2c(c1)CCCC2)c1nc2c(OC)cccc2s1`, the outcome is reported as “inactive”.
With `CCN1CCN(CCNC(=O)c2ccc(/C=C3/Sc4ccccc4N(Cc4cccc(C)c4)C3=O)cc2)CC1` the outcome was “inactive”.
For `CN(C)CCNC(=O)c1cccc(-c2cnc3c(NC=O)cc(-c4cccc(C(F)(F)F)c4)cn23)c1`, the outcome was “inactive”.
In the case of `CN(C)CCNC(=O)c1ccc(Cl)c2cc3ccccc3nc12`, the AC50 is reported as 13.1 µM (active).
In the case of `CN1CCN(CCCNC(=O)c2ccc(/C=C3\Oc4ccccc4N(Cc4ccc(Cl)cc4)C3=O)cc2)CC1`, the outcome is reported as “inactive”.
For `NCCCNC(=S)NCCCN(Cc1ccc(Cl)cc1)c1ccc(Br)cn1`, the outcome was “inactive”.
With `CN1CCC(CN)(N2CCN(c3ccccc3)CC2)CC1` the outcome was “inactive”.
In the case of `Cc1cccc(NC(=S)NC23CN4CN(CN(C4)C2)C3)c1`, the outcome is reported as “inactive”.
For `C[C@H]1CN([C@@H](C)CO)C(=O)CCCn2nncc2CO[C@@H]1CN(C)C(=O)Nc1ccc(N2CCN(C)CC2)cc1`, the outcome was “inactive”.
For `Cc1cc(C)c2nc3nc(C)cc(C)c3c(N)c2c1`, the AC50 was 30 µM (active).
For `CCn1cc(CN2CCC(C(=O)Nc3cccc(-c4cccc(Cl)c4)c3)CC2)cn1`, the outcome was “inactive”.
With `COc1cccc(CNc2nc(NCc3cccs3)nc3ccsc23)c1` the outcome was “inactive”.
For `CN1CCN(C2Cc3ccc(Cl)cc3Sc3ccc(F)cc32)CC1` (stereo unspecified), the outcome was “inactive”.
For `Nc1ncc(CN2CCCC(C(=O)Nc3ccc(-c4ccco4)cc3)C2)cn1` (stereo unspecified), the outcome was “inactive”.
For `Cc1cc2oc3ccc(NCCC4CCCN4C)cc3c(=O)c2cc1C` (stereo unspecified), the outcome was “inactive”.
With `Cc1ccc(C(=O)N/C(=C/c2ccc(-c3cccc([N+](=O)[O-])c3)o2)C(=O)NCCCN(C)C)cc1` the outcome was “inactive”.
For `CCCCCCCCCCOC(=O)Cn1c(COc2ccc(C)cc2)[n+](C)c2ccccc21`, the outcome was “inactive”.
In the case of `Oc1ccc(N=Cc2sc3ccccc3c2Cl)cc1`, the outcome is reported as “inactive”.
For `CC(C)C(=O)N1CC(=O)Nc2ccc(F)cc2C1c1ccc(F)cc1` (stereo unspecified), the outcome was “inactive”.
With `O=C1CCC(C(=O)OCC(=O)Nc2ccc(OC(F)F)cc2)=NN1` the outcome was “inactive”.
With `CCC1CCCCN1CCCNC(=O)c1cc2c(Cl)nc3ccccc3c2s1` (stereo unspecified) the AC50 was 49 µM (active).
